{
  "source": "PubChem BioAssay (NCATS)",
  "key": {"[1]": {"biological_target": "Lysosomal acid glucosylceramidase (Homo sapiens) (UniProt P04062)", "sequence (P04062 whole entry, looked up)": "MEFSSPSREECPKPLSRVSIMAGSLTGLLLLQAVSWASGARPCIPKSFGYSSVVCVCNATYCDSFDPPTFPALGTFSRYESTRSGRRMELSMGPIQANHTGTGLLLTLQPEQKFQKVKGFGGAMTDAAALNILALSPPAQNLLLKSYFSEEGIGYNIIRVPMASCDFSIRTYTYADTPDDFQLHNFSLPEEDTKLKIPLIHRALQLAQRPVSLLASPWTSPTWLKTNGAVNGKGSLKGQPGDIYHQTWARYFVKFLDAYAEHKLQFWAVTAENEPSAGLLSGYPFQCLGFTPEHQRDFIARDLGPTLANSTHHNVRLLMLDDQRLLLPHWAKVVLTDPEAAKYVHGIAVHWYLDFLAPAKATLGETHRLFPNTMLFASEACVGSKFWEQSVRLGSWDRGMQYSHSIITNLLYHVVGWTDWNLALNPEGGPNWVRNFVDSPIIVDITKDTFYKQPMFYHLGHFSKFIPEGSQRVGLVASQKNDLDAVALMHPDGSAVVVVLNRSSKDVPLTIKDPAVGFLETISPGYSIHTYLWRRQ", "assay": "Glucocerebrosidase-p2 (AID 348; in the data active means potency below about 10 µM; further: potency means the concentration at half of the fitted maximal effect)", "conditions": "purified GBA, blue fluorogenic substrate, 40 min", "in_short": "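Normal human glucocerebrosidase (0.2 nM) with blue fluorogenic substrate (80 uM final) in citrate/phosphate pH 5.9 with 10mM sodium taurocholate, 0.01% tween-20; 40 min RT, NaOH/glycine stop; fluorescence Ex 365/Em 440; AC50 from a titration from 0.6 nM upwards.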"}, "[2]": {"assay": "AP1 Signaling Pathway (AID 357); further: on the % scale 0 is the no-effect control and ±100 the full control effect", "conditions": "ME-180 AP-1-bla reporter, EGF-induced, beta-lactamase ratio, 5 h; at 7.69 µM (top of the series) unless noted", "in_short": "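Titration-series screen for positive or negative modulators of EC50 EGF-induced signaling in ME-180 cells carrying an AP-1-driven beta-lactamase reporter. After 5 hours at 37 degrees Celsius, CCF4 460nm/530nm emission ratio gave %Activity; AC50 values derived.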"}, "[3]": {"assay": "NFAT Signaling Pathway (AID 444); further: on the % scale 0 is the no-effect control and ±100 the full control effect", "conditions": "Jurkat NFAT-bla M1, carbachol, beta-lactamase ratio, 5 h; at 7.69 µM (top of the series) unless noted", "in_short": "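Jurkat cells carrying an NFAT-driven β-lactamase reporter and co-transfected muscarinic M1 receptor were treated with compound plus carbachol (1 uM final, an EC50 level) for 5 h at 37 °C. CCF4 loading followed for 1 h at RT; 460/530 nm ratio gave %activity.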"}, "[4]": {"biological_target": "Glucocorticoid receptor (Homo sapiens) (UniProt P04150)", "sequence (P04150 whole entry, looked up, the tested form may be a part)": "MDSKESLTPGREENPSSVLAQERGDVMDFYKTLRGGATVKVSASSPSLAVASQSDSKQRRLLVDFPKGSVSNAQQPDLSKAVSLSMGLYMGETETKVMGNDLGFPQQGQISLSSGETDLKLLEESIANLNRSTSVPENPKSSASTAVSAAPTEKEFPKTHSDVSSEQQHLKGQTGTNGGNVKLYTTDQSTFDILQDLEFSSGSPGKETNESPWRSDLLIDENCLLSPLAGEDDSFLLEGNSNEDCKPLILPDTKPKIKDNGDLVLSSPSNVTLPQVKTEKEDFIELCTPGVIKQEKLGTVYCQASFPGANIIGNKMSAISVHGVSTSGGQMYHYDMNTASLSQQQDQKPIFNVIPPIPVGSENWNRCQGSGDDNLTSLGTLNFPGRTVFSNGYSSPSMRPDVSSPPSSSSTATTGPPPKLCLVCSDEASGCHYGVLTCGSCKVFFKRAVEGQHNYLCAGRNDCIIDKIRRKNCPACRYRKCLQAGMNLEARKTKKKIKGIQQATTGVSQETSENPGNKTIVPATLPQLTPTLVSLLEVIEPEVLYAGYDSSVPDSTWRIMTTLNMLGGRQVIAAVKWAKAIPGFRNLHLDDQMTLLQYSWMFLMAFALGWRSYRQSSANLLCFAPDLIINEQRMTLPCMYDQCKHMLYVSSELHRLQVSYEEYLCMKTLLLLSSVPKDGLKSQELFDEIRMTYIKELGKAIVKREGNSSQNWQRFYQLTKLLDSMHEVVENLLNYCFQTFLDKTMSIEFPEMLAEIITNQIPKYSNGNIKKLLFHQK", "assay": "GR-GFP Redistribution (AID 450;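 active means compounds whose dose series gives a full or clear partial fitted curve of increased nuclear translocation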; further: potency means the concentration at half of the fitted maximal effect)", "conditions": "U2OS GR-GFP nuclear translocation, laser cytometry, 2 h"}, "[5]": {"biological_target": "Glucocorticoid receptor (Homo sapiens) (UniProt P04150)", "assay": "GR-EFC Redistribution (AID 451; calls by dose curve; further: potency means the concentration at half of the fitted maximal effect)", "conditions": "CHO-K1 GR-EFC translocation, beta-gal luminescence, 2 h", "in_short": "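CHO-K1 cells stably expressing nuclear-localized β-gal enzyme acceptor and GR fused C-terminally to the enzyme donor fragment; ligand-driven nuclear translocation restores β-gal by complementation. Compounds titrated up to 46 uM final, 2 h at 37 °C; luminescence read.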"}, "[6]": {"biological_target": "3',5'-cyclic-AMP phosphodiesterase 4B (Homo sapiens) (UniProt Q07343)", "sequence (Q07343 whole entry, looked up)": "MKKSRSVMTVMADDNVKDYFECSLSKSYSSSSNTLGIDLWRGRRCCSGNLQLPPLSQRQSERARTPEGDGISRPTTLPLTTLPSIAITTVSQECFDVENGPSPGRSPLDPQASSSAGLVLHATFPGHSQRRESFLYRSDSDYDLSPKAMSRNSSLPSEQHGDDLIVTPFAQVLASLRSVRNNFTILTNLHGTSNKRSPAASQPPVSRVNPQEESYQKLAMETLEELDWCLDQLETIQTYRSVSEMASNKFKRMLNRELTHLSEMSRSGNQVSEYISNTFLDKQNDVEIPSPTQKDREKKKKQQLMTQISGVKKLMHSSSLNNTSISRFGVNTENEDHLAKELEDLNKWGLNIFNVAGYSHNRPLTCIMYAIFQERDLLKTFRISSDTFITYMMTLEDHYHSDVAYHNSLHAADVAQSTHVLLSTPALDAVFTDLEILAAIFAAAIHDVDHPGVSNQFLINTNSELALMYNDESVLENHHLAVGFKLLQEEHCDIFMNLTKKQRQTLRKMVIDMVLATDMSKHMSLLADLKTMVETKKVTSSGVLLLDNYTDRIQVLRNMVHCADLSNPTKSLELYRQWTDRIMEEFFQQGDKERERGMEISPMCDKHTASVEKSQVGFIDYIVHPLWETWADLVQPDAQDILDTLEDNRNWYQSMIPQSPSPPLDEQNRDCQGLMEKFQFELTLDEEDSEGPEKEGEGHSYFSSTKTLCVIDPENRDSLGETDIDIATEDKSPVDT", "assay": "qHTS Assay for Inhibitors of PDE-IV (AID 607; active means well fitted activation curve with a large enough effect in the main read-out, with a control signal flat, not every such curve was filed as active; further: % of control where 0% means no effect)", "conditions": "HEK293 ACTOne CNG channel cells, membrane potential fluorescence; series mostly up to 22.9 µM", "in_short": "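HEK293 ACTOne cells with CNG channel (1000/well), endogenous PDE4; membrane potential dye, compounds up to 22.9 uM final. Fluorescence Ex 535/Em 590; RO 20-1724 (100 uM final) as reference.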"}, "[7]": {"biological_target": "Cytochrome P450 1A2 (Homo sapiens) (UniProt P05177)", "sequence (P05177 whole entry, looked up)": "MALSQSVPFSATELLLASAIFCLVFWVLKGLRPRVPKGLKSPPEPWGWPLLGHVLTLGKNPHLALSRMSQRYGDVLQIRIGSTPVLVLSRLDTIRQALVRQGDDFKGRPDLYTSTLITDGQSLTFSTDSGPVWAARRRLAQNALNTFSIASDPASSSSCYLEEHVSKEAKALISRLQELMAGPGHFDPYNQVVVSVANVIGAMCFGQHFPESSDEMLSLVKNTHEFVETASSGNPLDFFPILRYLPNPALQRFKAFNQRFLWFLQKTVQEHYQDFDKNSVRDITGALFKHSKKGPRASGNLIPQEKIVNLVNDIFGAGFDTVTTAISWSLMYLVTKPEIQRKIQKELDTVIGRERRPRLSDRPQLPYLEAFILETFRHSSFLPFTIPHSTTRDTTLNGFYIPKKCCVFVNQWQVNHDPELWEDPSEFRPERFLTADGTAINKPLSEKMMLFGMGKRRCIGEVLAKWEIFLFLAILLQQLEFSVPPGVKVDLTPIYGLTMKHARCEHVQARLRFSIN", "assay": "p450-cyp1a2 (AID 410; calls by dose curve; further: potency means the concentration at half of the fitted maximal effect)", "conditions": "recombinant CYP1A2, luciferin-ME demethylation, luminescence; series mostly up to 11.4 µM", "in_short": "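20nM CYP1A2, 100uM Luciferin-ME (=Km), 100mM KPO4; cpd 10 min RT; +NADPH regen, 60 min RT; stop/detect 20 min; luminescence. Normalized to furafylline 57 uM = full inhibition.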"}, "[8]": {"biological_target": "Mitogen-activated protein kinase 10 (Mus musculus) (UniProt Q61831)", "assay": "JNK3 AlphaScreen Assay (AID 530); further: on the % scale 0 is the no-effect control and ±100 the full control effect", "conditions": "JNK3 lysate, c-Jun phosphorylation; series mostly up to 57.1 µM", "in_short": "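Biotinylated GST-cJun(1-79) served as substrate for JNK3 in HepG2 lysates stimulated with IL-1beta and TNF-alpha. ATP was 10 uM final, pH 7.6. Ser73 phosphorylation was quantified by AlphaScreen (680 nm excitation).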"}, "[9]": {"biological_target": "Cytochrome P450 3A4 (Homo sapiens) (UniProt P08684)", "sequence (P08684 whole entry, looked up)": "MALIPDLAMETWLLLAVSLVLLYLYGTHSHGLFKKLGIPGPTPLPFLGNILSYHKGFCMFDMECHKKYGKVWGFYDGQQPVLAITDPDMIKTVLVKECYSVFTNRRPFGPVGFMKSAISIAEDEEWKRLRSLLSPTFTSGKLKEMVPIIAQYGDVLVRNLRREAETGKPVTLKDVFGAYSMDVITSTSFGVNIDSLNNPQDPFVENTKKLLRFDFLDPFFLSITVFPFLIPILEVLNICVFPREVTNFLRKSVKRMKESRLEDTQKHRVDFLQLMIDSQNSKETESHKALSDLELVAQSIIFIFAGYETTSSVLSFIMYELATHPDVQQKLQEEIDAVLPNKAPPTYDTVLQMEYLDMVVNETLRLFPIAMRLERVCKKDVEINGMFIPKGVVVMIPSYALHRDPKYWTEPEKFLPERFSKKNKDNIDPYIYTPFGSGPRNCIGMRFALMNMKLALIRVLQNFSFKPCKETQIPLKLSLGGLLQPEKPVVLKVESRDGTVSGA", "assay": "qHTS Assay for Activators of Cytochrome P450 3A4 (AID 885; active means well fitted curve in the direction sought with a large enough effect; an effect the other way counts as inactive or inconclusive; further: nearly all actives have a fitted effect of over 65% in size)", "conditions": "recombinant CYP3A4, Luciferin-PPXE luminescence, 60 min; series mostly up to 57.1 µM", "in_short": "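Human CYP3A4 dealkylates Luciferin-PPXE to luciferin, which luciferase detection converts to light. Substrate was at its KM (25uM), buffer 200mM KPO4, reaction 60 min at RT.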"}, "[10]": {"assay": "Stat Signaling Pathway (AID 446);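 further: ME-180 cervical cancer cells given 40 pM IL-6 alongside compound; SIE-controlled beta-lactamase reporter measured as 460/530 nm FRET emission ratio; on the % scale 0 is the no-effect control and ±100 the full control effect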", "conditions": "ME-180 SIE beta-lactamase reporter, IL-6 stimulated, 5 h; at 7.69 µM (top of the series) unless noted", "in_short": "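Normalization used AC90 stimulation (300 pM IL-6) and AC90 inhibition (125 nM pan-JAK inhibitor at 40 pM IL-6). The underlying signal is SIE-driven beta-lactamase in ME-180 cells after 5 h IL-6 exposure with compound.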"}, "[11]": {"biological_target": "Cytochrome P450 2D6 (Homo sapiens) (UniProt P10635)", "sequence (P10635 whole entry, looked up)": "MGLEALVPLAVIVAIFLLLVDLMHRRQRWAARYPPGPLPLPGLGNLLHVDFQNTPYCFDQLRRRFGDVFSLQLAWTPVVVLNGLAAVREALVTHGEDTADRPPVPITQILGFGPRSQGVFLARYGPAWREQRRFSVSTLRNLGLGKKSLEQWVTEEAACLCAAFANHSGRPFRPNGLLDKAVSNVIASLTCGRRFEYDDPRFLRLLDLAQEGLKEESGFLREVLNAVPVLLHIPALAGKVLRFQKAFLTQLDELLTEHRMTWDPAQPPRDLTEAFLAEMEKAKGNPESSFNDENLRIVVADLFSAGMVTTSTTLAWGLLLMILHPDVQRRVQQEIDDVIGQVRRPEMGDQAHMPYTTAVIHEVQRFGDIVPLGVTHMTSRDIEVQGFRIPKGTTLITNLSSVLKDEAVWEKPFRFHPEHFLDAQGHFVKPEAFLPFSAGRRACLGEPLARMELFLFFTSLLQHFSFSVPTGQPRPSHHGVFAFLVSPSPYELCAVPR", "assay": "qHTS Assay for Inhibitors and Substrates of Cytochrome P450 2D6 (AID 891; active means well fitted curve in the direction sought with a large enough effect; an effect the other way counts as inactive or inconclusive; further: nearly all actives have a fitted effect of over 60% in size; further: potency means the concentration at half of the fitted maximal effect)", "conditions": "recombinant CYP2D6, luciferin-ME EGE luminescence; series mostly up to 11.4 µM", "in_short": "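Luminescent read-out of luciferin formed by 5 nM human CYP2D6 demethylating 30 uM Luciferin-ME EGE (Km level) over 60 min at room temperature after NADPH regeneration addition. Data normalized to full inhibition by 1.43 uM quinidine.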"}},
  "note": "A number with no mark means an inactive call. Inconclusive results are not listed. The source made the active and inactive calls. Unless noted, the call rests on the fitted dose curve; in most records, active means well fitted curve in either direction with a large enough effect (not every such curve was filed as active); inconclusive means small, poorly fitted or top-dose-only effect, or another doubt; inactive means flat fitted curve, though single readings scatter.",
  "data": [
    {"smiles": "C[C@@H]1[C@H]2C=C[C@@H]1[C@@H](c1c3ccc(=O)c(O)c-3oc3c(O)c(O)ccc13)[C@@H]2C(=O)O", "values": [
      {"measurement": "Potency", "setting": "[1]", "value": "> 11.4", "unit": "µM"},
      {"measurement": "activity change, negative = inhibition", "setting": "[2]", "value": -14.3, "unit": "%"},
      {"measurement": "activity change, negative = inhibition", "setting": "[3]", "value": 3.07, "unit": "%"},
      {"measurement": "Potency", "setting": "[4]", "value": "> 46", "unit": "µM"},
      {"measurement": "Potency", "setting": "[5]", "value": "> 9.22", "unit": "µM"},
      {"measurement": "outcome", "setting": "[6]", "value": "inactive"}
    ]},
    {"smiles": "CSC([N-]/N=C/c1cccc(C)n1)=[S]=[Cu].CS[C@H]([S-])[N-]/N=C/c1cccc(C)n1", "values": [
      {"measurement": "Potency", "setting": "[1]", "value": "> 11.4", "unit": "µM"},
      {"measurement": "Potency", "setting": "[7]", "value": "0.631 µM (active)"},
      {"measurement": "activity change, negative = inhibition", "setting": "[3]", "value": "-102% (active)"},
      {"measurement": "Potency", "setting": "[4]", "value": "> 46", "unit": "µM"},
      {"measurement": "Potency", "setting": "[5]", "value": "> 9.22", "unit": "µM"},
      {"measurement": "activity change, negative = inhibition", "setting": "[8]", "value": "-6.87% [at 11.4 µM]"},
      {"measurement": "activity change, positive = activation", "setting": "[9]", "value": "-73.3% [at 11.4 µM]"}
    ]},
    {"smiles": "CC[C@]1(OC(=O)CN)C(=O)OCc2c1cc1n(c2=O)Cc2cc3ccccc3nc2-1", "values": [
      {"measurement": "Potency", "setting": "[1]", "value": "> 11.4", "unit": "µM"},
      {"measurement": "activity change, negative = inhibition", "setting": "[7]", "value": "-17.6% [at 2.29 µM]"},
      {"measurement": "Potency", "setting": "[4]", "value": "> 46", "unit": "µM"},
      {"measurement": "Potency", "setting": "[5]", "value": "> 9.22", "unit": "µM"},
      {"measurement": "activity change, negative = inhibition", "setting": "[8]", "value": "-1.42% [at 11.4 µM]"}
    ]},
    {"smiles": "Nc1ccccc1O.O.O=C(O)[C@H]1[O][Sb][O][C@H]1C(=O)O", "values": [
      {"measurement": "Potency", "setting": "[1]", "value": "> 11.4", "unit": "µM"},
      {"measurement": "activity change, negative = inhibition", "setting": "[7]", "value": "-23.1% [at 2.29 µM]"},
      {"measurement": "activity change, negative = inhibition", "setting": "[3]", "value": -17.5, "unit": "%"},
      {"measurement": "activity, negative = inhibition", "setting": "[10]", "value": 8.88, "unit": "%"},
      {"measurement": "Potency", "setting": "[4]", "value": "> 46", "unit": "µM"},
      {"measurement": "Potency", "setting": "[5]", "value": "> 9.22", "unit": "µM"},
      {"measurement": "activity change, negative = inhibition", "setting": "[8]", "value": "-2.79% [at 11.4 µM]"},
      {"measurement": "outcome", "setting": "[6]", "value": "inactive"}
    ]},
    {"smiles": "CC[C@@H]1CN2CCc3cc(OC)c(OC)cc3[C@H]2C[C@@H]1C[C@@H]1NCCc2cc(O)c(OC)cc21", "values": [
      {"measurement": "activity change, negative = inhibition", "setting": "[2]", "value": "-117% [at 17.2 µM] (active)"},
      {"measurement": "Potency", "setting": "[7]", "value": "inactive"},
      {"measurement": "activity change, negative = inhibition", "setting": "[3]", "value": "-126% [at 17.2 µM] (active)"},
      {"measurement": "activity, negative = inhibition", "setting": "[10]", "value": "-100% [at 17.2 µM] (active)"},
      {"measurement": "Potency", "setting": "[4]", "value": "> 20.6", "unit": "µM"},
      {"measurement": "Potency", "setting": "[5]", "value": "> 20.6", "unit": "µM"},
      {"measurement": "Potency", "setting": "[8]", "value": "inactive"}
    ]},
    {"smiles": "CC[C@@H]1[C@@H]2Cc3ccc(O)cc3[C@@]1(CC)CCN2C", "values": [
      {"measurement": "Potency", "setting": "[1]", "value": "> 11.4", "unit": "µM"},
      {"measurement": "activity change, negative = inhibition", "setting": "[2]", "value": -9.39, "unit": "%"},
      {"measurement": "activity change, negative = inhibition", "setting": "[3]", "value": 17.1, "unit": "%"},
      {"measurement": "activity, negative = inhibition", "setting": "[10]", "value": 2.87, "unit": "%"},
      {"measurement": "activity change, negative = inhibition", "setting": "[8]", "value": "2.22% [at 11.4 µM]"},
      {"measurement": "outcome", "setting": "[6]", "value": "inactive"}
    ]},
    {"smiles": "NNc1c(C(N)=O)c2c(N)ncnc2n1[C@@H]1O[C@H](CO)[C@@H](O)[C@@H]1O", "values": [
      {"measurement": "Potency", "setting": "[1]", "value": "> 11.4", "unit": "µM"},
      {"measurement": "activity change, negative = inhibition", "setting": "[7]", "value": "-11.2% [at 2.29 µM]"},
      {"measurement": "activity change, negative = inhibition", "setting": "[3]", "value": 6.43, "unit": "%"},
      {"measurement": "Potency", "setting": "[4]", "value": "> 46", "unit": "µM"},
      {"measurement": "activity change, negative = inhibition", "setting": "[8]", "value": "-2.85% [at 11.4 µM]"},
      {"measurement": "outcome", "setting": "[6]", "value": "inactive"},
      {"measurement": "Potency", "setting": "[11]", "value": "inactive"}
    ]},
    {"smiles": "CCc1ccc(CCN2CCCCC2)nc1", "values": [
      {"measurement": "Potency", "setting": "[1]", "value": "> 11.4", "unit": "µM"},
      {"measurement": "activity change, negative = inhibition", "setting": "[2]", "value": 15.5, "unit": "%"},
      {"measurement": "activity change, negative = inhibition", "setting": "[3]", "value": -21.3, "unit": "%"},
      {"measurement": "Potency", "setting": "[4]", "value": "> 46", "unit": "µM"},
      {"measurement": "Potency", "setting": "[5]", "value": "> 9.22", "unit": "µM"},
      {"measurement": "activity change, negative = inhibition", "setting": "[8]", "value": "1.06% [at 11.4 µM]"},
      {"measurement": "outcome", "setting": "[6]", "value": "inactive"},
      {"measurement": "Potency", "setting": "[11]", "value": "1.58 µM (active)"}
    ]}
  ]
}
